Laboratory results as given in PubChem BioAssay.
For part of these data: Entries with a potency or affinity are not part of this list. Active and inactive are the calls of the source. Unless noted, the rule behind the calls is not given here.

Tests used:
[1] = antimalarial activity against Dd2 strain (AID 2302;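 active = growth inhibition above 50% at the single 2 µM test dose, taken to imply half-maximal potency below 2 µM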;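 note: 0% = DMSO untreated growth and 100% = chloroquine plus artemisinin killed control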); settings: P. falciparum Dd2 in RBCs, LDH growth readout, 72 h; at 2 µM; active compounds read high
[2] = HepG2 cytotoxicity, primary screen, cytotoxicity control for P. falciparum antimalarial project, cell-based, ATP luminescence (AID 2303;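 active = inhibition above 50%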;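 note: 0% = DMSO wells and 100% = digitonin-killed cells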); settings: HepG2 viability, 24-48 h, at 10 µM, active compounds read high
[3] = biological target: L-lactate dehydrogenase (Plasmodium falciparum (isolate CDC / Honduras)) (UniProt Q27743); test: PfLDH activity inhibition – cell lysate, 3D7 strain, counter-screen for P. falciparum growth inhibition project (AID 2304);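 note: 0% = vehicle and 100% = reference inhibitor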; settings: P. falciparum 3D7 crude extract, LDH APAD/NBT absorbance; at 2 µM; active compounds read high
Sequence of L-lactate dehydrogenase (Plasmodium falciparum (isolate CDC / Honduras)) (Q27743 whole entry, looked up): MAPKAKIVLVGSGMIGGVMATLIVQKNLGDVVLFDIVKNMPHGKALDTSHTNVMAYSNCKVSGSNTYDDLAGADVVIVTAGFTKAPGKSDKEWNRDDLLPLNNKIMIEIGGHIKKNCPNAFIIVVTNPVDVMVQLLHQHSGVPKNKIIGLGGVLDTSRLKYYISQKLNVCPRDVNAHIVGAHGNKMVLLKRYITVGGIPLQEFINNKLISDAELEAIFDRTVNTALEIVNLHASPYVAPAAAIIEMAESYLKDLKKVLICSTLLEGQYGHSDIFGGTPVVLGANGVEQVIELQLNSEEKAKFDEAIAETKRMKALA

[4] = inhibition of 3D7 malaria parasite growth – strain 3D7 (AID 2306);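 note: 0% = DMSO wells and 100% = chloroquine plus artemisinin control wells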; settings: P. falciparum 3D7 erythrocytic growth, LDH absorbance, 72 h; at 2 µM; active compounds read high
[5] = biological target: Calcium-dependent protein kinase 1 (Plasmodium falciparum (isolate 3D7)) (UniProt P62344); test: PfCDPK1 kinase inhibitors, biochemical, TCAMS library (AID 1159585; cut-off not given, nearly all actives have IC50 up to about 0.98 µM;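 note: inhibitors leave more ATP so luminescence rises with inhibition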); settings: recombinant PfCDPK1, Kinase-Glo ATP depletion luminescence
Sequence of Calcium-dependent protein kinase 1 (Plasmodium falciparum (isolate 3D7)) (P62344 whole entry, looked up): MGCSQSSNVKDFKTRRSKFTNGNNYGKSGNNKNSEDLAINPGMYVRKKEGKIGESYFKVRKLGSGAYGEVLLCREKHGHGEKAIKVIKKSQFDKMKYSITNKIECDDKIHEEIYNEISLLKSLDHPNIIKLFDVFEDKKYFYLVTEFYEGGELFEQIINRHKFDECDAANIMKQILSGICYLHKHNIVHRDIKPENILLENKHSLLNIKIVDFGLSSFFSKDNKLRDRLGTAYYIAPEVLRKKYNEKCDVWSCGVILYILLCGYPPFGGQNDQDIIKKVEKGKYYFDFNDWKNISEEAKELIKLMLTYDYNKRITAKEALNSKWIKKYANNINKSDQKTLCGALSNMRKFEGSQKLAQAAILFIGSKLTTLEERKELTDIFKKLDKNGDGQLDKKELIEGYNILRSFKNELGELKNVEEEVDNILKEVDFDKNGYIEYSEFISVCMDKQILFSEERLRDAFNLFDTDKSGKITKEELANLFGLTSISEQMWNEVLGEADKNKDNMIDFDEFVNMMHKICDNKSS

[6] = biological target: Plasmodium falciparum protein kinase 6 (PK6, PF3D7_1337100) (UniProt Q8IDW1); test: PfPK6 kinase inhibitors, biochemical, TCAMS library (AID 1159586); settings: recombinant PfPK6, Kinase-Glo ATP depletion luminescence
Sequence of Plasmodium falciparum protein kinase 6 (PK6, PF3D7_1337100) (Q8IDW1 1-305): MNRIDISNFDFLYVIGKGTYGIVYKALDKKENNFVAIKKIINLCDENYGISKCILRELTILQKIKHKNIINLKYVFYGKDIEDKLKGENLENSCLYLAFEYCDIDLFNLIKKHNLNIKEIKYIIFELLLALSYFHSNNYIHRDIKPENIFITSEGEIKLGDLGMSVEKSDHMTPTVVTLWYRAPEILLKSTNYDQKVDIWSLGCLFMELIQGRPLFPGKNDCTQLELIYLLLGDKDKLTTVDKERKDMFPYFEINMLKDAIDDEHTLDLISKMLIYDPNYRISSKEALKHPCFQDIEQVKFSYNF

[7] = biological target: Protein kinase 7 (PK7), Plasmodium falciparum 3D7 (PF3D7_0213400) (UniProt Q7YTF7); test: inhibition of Plasmodium PK7 catalytic activity – biochemical, TCAMS antimalarial set, Kinase-Glo luminescence (AID 1159587); settings: recombinant PfPK7, Kinase-Glo ATP depletion luminescence
Sequence of Protein kinase 7 (PK7), Plasmodium falciparum 3D7 (PF3D7_0213400) (Q7YTF7 1-343): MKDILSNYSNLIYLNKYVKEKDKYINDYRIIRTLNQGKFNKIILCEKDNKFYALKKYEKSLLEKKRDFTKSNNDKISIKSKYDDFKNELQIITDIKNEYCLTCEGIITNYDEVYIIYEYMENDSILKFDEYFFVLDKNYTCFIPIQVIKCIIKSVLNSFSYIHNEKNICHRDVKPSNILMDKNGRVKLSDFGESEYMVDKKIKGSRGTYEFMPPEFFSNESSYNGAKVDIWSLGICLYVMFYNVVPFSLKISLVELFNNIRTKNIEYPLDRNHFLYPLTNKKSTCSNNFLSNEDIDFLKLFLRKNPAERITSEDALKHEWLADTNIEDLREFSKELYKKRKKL

[8] = biological target: Calcium-dependent protein kinase 4 (Plasmodium falciparum (isolate 3D7)) (UniProt Q8IBS5); test: PfCDPK4 kinase inhibitors, biochemical, TCAMS library (AID 1159588; cut-off not given, nearly all actives have IC50 up to about 0.91 µM); settings: recombinant PfCDPK4, Kinase-Glo ATP depletion luminescence
Sequence of Calcium-dependent protein kinase 4 (Plasmodium falciparum (isolate 3D7)) (Q8IBS5 whole entry, looked up): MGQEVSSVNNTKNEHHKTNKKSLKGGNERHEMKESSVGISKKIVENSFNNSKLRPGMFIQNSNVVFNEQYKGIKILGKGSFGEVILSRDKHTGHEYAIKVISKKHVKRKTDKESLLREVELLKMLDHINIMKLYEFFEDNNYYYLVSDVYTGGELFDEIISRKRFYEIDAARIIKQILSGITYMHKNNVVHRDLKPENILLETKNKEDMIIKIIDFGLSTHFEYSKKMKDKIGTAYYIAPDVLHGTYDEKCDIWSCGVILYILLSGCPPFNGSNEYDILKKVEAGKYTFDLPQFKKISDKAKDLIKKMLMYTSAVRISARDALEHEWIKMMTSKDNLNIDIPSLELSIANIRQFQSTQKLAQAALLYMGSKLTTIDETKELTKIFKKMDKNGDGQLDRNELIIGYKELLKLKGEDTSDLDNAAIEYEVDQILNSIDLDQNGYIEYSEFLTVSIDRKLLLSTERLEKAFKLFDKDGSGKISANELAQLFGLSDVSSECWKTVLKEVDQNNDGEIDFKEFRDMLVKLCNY

COCCn1c(C)nc2ccccc2c1=O
active: growth inhibition [1] 67% | growth inhibition [4] 89%
inactive: inhibition [2] -3% | inhibition [3] -3% | outcome [5] | outcome [6] | outcome [7] | outcome [8]

O=C(NCCCCN1CCC(c2ccc3c(c2OCc2ccncc2)CCCC3)CC1)c1ccc(-c2ccc(C(F)(F)F)cc2)cc1
active: growth inhibition [1] 92% | inhibition [2] 96% | growth inhibition [4] 101%
inactive: inhibition [3] 3% | outcome [5] | outcome [6] | outcome [7] | outcome [8]

Cn1nc(-c2ccc(Cl)cc2)c2cc(C(=O)NCCN3CCOCC3)sc21
active: growth inhibition [4] 97%
inactive: growth inhibition [1] 29% | inhibition [2] 21% | inhibition [3] -8% | outcome [5] | outcome [6] | outcome [7] | outcome [8]

COc1ccc2nccc([C@@H](O)CN3CCC(NCc4cc5ccccn5n4)CC3)c2c1
active: growth inhibition [4] 99%
inactive: growth inhibition [1] 18% | inhibition [2] 7% | inhibition [3] -8% | outcome [5] | outcome [6] | outcome [7] | outcome [8]

CC(C)(C)C(C)(C)Cc1ccc(O)c(CN2CCN(c3ccccc3)CC2)c1
inactive: inhibition [2] 6% | inhibition [3] 0% | outcome [5] | outcome [6] | outcome [7] | outcome [8]
active: growth inhibition [1] 98% | growth inhibition [4] 99%

CCN(CC)CCCC(C)Nc1cc(C=Cc2ccccc2Cl)nc2cc(Cl)ccc12 (configuration not stated)
inactive: inhibition [2] 0% | inhibition [3] -2% | outcome [5] | outcome [6] | outcome [7] | outcome [8]
active: growth inhibition [1] 77% | growth inhibition [4] 99%

COc1ccc(Nc2ncc3c(-c4cccc(NC(=O)c5ccc(N)cc5)c4)c[nH]c3n2)cc1OC
inactive: growth inhibition [1] 31% | inhibition [3] -3% | outcome [5] | outcome [6] | outcome [7] | outcome [8]
active: inhibition [2] 83% | growth inhibition [4] 84%

COc1cccc2cc(C(=O)N[C@@H](CC(C)C)C(=O)N[C@H](/C=N/N3CC(=O)NC3=O)CC(C)C)oc12
inactive: inhibition [2] 3% | inhibition [3] 2% | outcome [5] | outcome [6] | outcome [7] | outcome [8]
active: growth inhibition [1] 64% | growth inhibition [4] 86%

CCN(CC)CCCN1CCN(C(=O)c2cccc(-c3noc(C(F)(F)F)n3)c2)CC1
active: growth inhibition [1] 74% | growth inhibition [4] 91%
inactive: inhibition [2] -10% | inhibition [3] 7% | outcome [5] | outcome [6] | outcome [7] | outcome [8]

CCOC(=O)c1cc(C(=O)NCCCCN2CCC(c3cn(C)c4ccccc34)CC2)ccc1-c1ccc(C(F)(F)F)cc1
active: growth inhibition [4] 91%
inactive: growth inhibition [1] 6% | inhibition [2] 25% | inhibition [3] -3% | outcome [5] | outcome [6] | outcome [7] | outcome [8]

N#Cc1ccc(-c2ccc(C(=O)NCCCCN3CCC(c4ccc5c(c4OCC(N)=O)CCCC5)CC3)cc2)cc1
inactive: growth inhibition [1] 23% | inhibition [2] 21% | inhibition [3] -3% | outcome [5] | outcome [6] | outcome [7] | outcome [8]
active: growth inhibition [4] 87%

Cc1c(CC(=O)N(C)C2CCN(CCCCCNC(=O)/C=C/c3ccc(Cl)c(Cl)c3)CC2)sc2ccc(Cl)cc12
inactive: growth inhibition [1] 9% | inhibition [3] 3% | outcome [5] | outcome [6] | outcome [7] | outcome [8]
active: inhibition [2] 93% | growth inhibition [4] 95%

Cc1ccccc1C(=O)NC(NC(=S)Nc1ccc([N+](=O)[O-])cc1)C(Cl)(Cl)Cl (configuration not stated)
active: growth inhibition [4] 101%
inactive: growth inhibition [1] 39% | inhibition [2] -7% | inhibition [3] 0% | outcome [5] | outcome [6] | outcome [7] | outcome [8]

COc1cc2nc(N3CCC(CNC(=O)c4ccc(C(C)=O)cc4)CC3)nc(N)c2cc1OC
active: growth inhibition [4] 96%
inactive: growth inhibition [1] 15% | inhibition [2] 10% | inhibition [3] 1% | outcome [5] | outcome [6] | outcome [7] | outcome [8]

Cc1ccc(N(CCC(=N)N)Cc2ccccc2)cc1
inactive: inhibition [2] 6% | inhibition [3] -3% | outcome [5] | outcome [6] | outcome [7] | outcome [8]
active: growth inhibition [1] 95% | growth inhibition [4] 96%

Cc1cc(N2CCCC2)nc(Nc2ccc(NC(=O)CC(C)C)cc2)n1
inactive: inhibition [2] 37% | inhibition [3] -1% | outcome [5] | outcome [6] | outcome [7] | outcome [8]
active: growth inhibition [1] 53% | growth inhibition [4] 95%

Oc1c(C(Nc2ccccn2)c2ccc(Cl)cc2Cl)ccc2cccnc12 (configuration not stated)
inactive: inhibition [2] 42% | inhibition [3] 1% | outcome [5] | outcome [6] | outcome [7] | outcome [8]
active: growth inhibition [1] 60% | growth inhibition [4] 88%

Nc1ccc2[nH]cc(C3CCN(CC4CCN(C(=O)/C=C/c5ccc(Cl)c(Cl)c5)CC4)CC3)c2n1
inactive: inhibition [3] -2% | outcome [5] | outcome [6] | outcome [7] | outcome [8]
active: growth inhibition [1] 97% | inhibition [2] 53% | growth inhibition [4] 99%

c1ccc2c(NCCCCCCCNc3ccnc4ccccc34)ccnc2c1
active: growth inhibition [1] 94% | inhibition [2] 91% | growth inhibition [4] 101%
inactive: inhibition [3] 1% | outcome [5] | outcome [6] | outcome [7] | outcome [8]

Cc1cccc2[nH]c(-c3ccc(-c4ccc(CNCCCN5CCCC5=O)cc4)cc3)nc12
inactive: growth inhibition [1] 47% | inhibition [2] 7% | inhibition [3] -5% | outcome [5] | outcome [6] | outcome [7] | outcome [8]
active: growth inhibition [4] 100%

Cc1nc(-c2ccc(-c3ccc(NC(=O)c4coc5ccc(N6C[C@@H](C)N(C)[C@@H](C)C6)cc45)cc3)c(C)c2)no1
active: growth inhibition [4] 96%
inactive: growth inhibition [1] 46% | inhibition [2] 21% | inhibition [3] 1% | outcome [5] | outcome [6] | outcome [7] | outcome [8]

Cc1cc(NCCC(=O)NCCOc2ccccc2)nc(NCc2ccccc2C)n1
inactive: growth inhibition [1] 29% | inhibition [2] 17% | inhibition [3] 0% | outcome [5] | outcome [6] | outcome [7] | outcome [8]
active: growth inhibition [4] 92%

Cc1ccc(C(=O)Nc2cccc(CN3CCCN(Cc4ccc(O)cc4)CC3)c2)s1
inactive: growth inhibition [1] 23% | inhibition [2] 17% | inhibition [3] -4% | outcome [5] | outcome [6] | outcome [7] | outcome [8]
active: growth inhibition [4] 90%

O=C(Nc1ccc(C(F)(F)F)cc1)c1ccc(NCCCN2CCCCCC2)c([N+](=O)[O-])c1
inactive: inhibition [2] 42% | inhibition [3] -5% | outcome [5] | outcome [6] | outcome [7] | outcome [8]
active: growth inhibition [1] 98% | growth inhibition [4] 102%

COc1ccc(CNc2ncc(-c3ccsc3)c(-c3nccs3)n2)cc1OC
active: growth inhibition [1] 69% | growth inhibition [4] 86%
inactive: inhibition [2] 10% | inhibition [3] -1% | outcome [5] | outcome [6] | outcome [7] | outcome [8]

COc1cc(F)c2nccc([C@@H](O)CN3CC[C@H](NCc4ccc5c(n4)NC(=O)CS5)[C@H](F)C3)c2c1
active: growth inhibition [1] 80% | growth inhibition [4] 87%
inactive: inhibition [2] 32% | inhibition [3] 5% | outcome [5] | outcome [6] | outcome [7] | outcome [8]

CCC(C)NC(=O)Nc1ccc(-c2cccc(-c3nc4ccccc4[nH]3)c2)cc1 (configuration not stated)
inactive: growth inhibition [1] 37% | inhibition [2] 41% | inhibition [3] 7% | outcome [5] | outcome [6] | outcome [7] | outcome [8]
active: growth inhibition [4] 94%

CCCNCc1ccc(-c2ccc(CN(CC3CCCO3)C(=O)C3CC(=O)c4ccccc43)cc2)nc1 (configuration not stated)
inactive: inhibition [2] 0% | inhibition [3] 3% | outcome [5] | outcome [6] | outcome [7] | outcome [8]
active: growth inhibition [1] 65% | growth inhibition [4] 101%

CC(C)CCN1CCCN(Cc2cccc(C(=O)Nc3ccc(C(C)(C)C)cc3)c2)CC1
inactive: growth inhibition [1] 1% | inhibition [2] 33% | inhibition [3] -5% | outcome [5] | outcome [6] | outcome [7] | outcome [8]
active: growth inhibition [4] 85%

O=C(NC1CCCCC1)N(Cc1ccc(-c2ccc(CNCc3ccc4c(c3)OCO4)cc2)cc1)C1CCN(Cc2ccccc2)CC1
active: growth inhibition [1] 72% | growth inhibition [4] 102%
inactive: inhibition [2] 28% | inhibition [3] -2% | outcome [5] | outcome [6] | outcome [7] | outcome [8]

COc1cc([N+](=O)[O-])ccc1NC(=O)c1cc(Cl)ccc1O
inactive: inhibition [3] 6% | outcome [5] | outcome [6] | outcome [7] | outcome [8]
active: growth inhibition [1] 100% | inhibition [2] 92% | growth inhibition [4] 87%

COc1ccc(NC(=O)[C@H](Cc2ccccc2)Nc2nc(NCCN3CCCC3)ncc2C)cc1
active: growth inhibition [4] 89%
inactive: growth inhibition [1] 9% | inhibition [2] 26% | inhibition [3] 1% | outcome [5] | outcome [6] | outcome [7] | outcome [8]

CC(C)CNCc1cccc(-c2ccc(CNc3ccc(C(=O)c4ccccc4)cc3)cc2)c1
inactive: growth inhibition [1] 0% | inhibition [2] 10% | inhibition [3] 0% | outcome [5] | outcome [6] | outcome [7] | outcome [8]
active: growth inhibition [4] 97%

CN(C)CCOc1ccc(-c2cc(-c3ccc(Cl)c(O)c3)c(-c3ccncc3)o2)cc1
inactive: inhibition [2] 39% | inhibition [3] 2% | outcome [5] | outcome [6] | outcome [7] | outcome [8]
active: growth inhibition [1] 99% | growth inhibition [4] 102%

CCOc1cc(C(=O)Nc2ccc(-c3nc4ccccc4[nH]3)cc2)cc(OCC)c1OCC
active: growth inhibition [1] 94% | growth inhibition [4] 100%
inactive: inhibition [2] 42% | inhibition [3] -2% | outcome [5] | outcome [6] | outcome [7] | outcome [8]

Nc1c2c(nc3ccc(NC(=O)CCCc4ccccc4)cc13)CCCC2
active: inhibition [2] 73% | growth inhibition [4] 101%
inactive: growth inhibition [1] 42% | inhibition [3] -1% | outcome [5] | outcome [6] | outcome [7] | outcome [8]

CCNc1cc(C(=O)N[C@@H](Cc2ccccc2)[C@H](O)CNC(C)(C)CSCC(C)C)cc(N2CCCC2=O)c1
inactive: inhibition [2] -20% | inhibition [3] -7% | outcome [5] | outcome [6] | outcome [7] | outcome [8]
active: growth inhibition [1] 97% | growth inhibition [4] 101%

O=C(Nc1ccc2c(c1)CCN(C1CCC1)CC2)c1ccc(-n2ccnc2)cn1
inactive: growth inhibition [1] -1% | inhibition [2] 8% | inhibition [3] 0% | outcome [5] | outcome [6] | outcome [7] | outcome [8]
active: growth inhibition [4] 92%

Cc1ccc(OCCCCON2C(N)=NC(N)=NC2(C)C)cc1C
active: growth inhibition [1] 97% | inhibition [2] 61% | growth inhibition [4] 94%
inactive: inhibition [3] -3% | outcome [5] | outcome [6] | outcome [7] | outcome [8]
